Assay outcomes deposited in PubChem by Broad Institute.
This is a sample that favours compounds with a hit; in the whole collection about 6.8% have one here.
C diff growth = inhibitors of Clostridium difficile growth; Clostridium difficile clinical isolate growth, OD600, 24 h; active compounds read low; growth activity, negative = inhibition, % at 16 µg/mL (by protocol); hit rate 0.25% among 86,000; AID 1259249;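 active = mean growth activity at or below -80% and every replicate also at or below -80%; inconclusive = mean at or below -80% but some replicate above -80%; inactive = mean growth activity above -80%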;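 also: 0% = DMSO wells and -100% = levofloxacin 16 µg/mL wells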
Pf Dd2 growth = inhibitors of Plasmodium falciparum Dd2 growth; hit rate 2.3% among 94,000; activity change, % at 10 µM; P. falciparum Dd2 growth, SYBR Green, 72 h; active compounds read low; in the data active = activity change below about -80%; inconclusive = no clear call, values can overlap the other calls
T cruzi growth-1 = blocks T. cruzi growth in NIH3T3 culture. T. cruzi beta-gal in NIH3T3, GalScreen luminescence, 90 h. AID 624255. hit rate 5.9% among 77,000. inhibition, % at 8.34 µM;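 active = mean inhibition above about 93%, with at least 55% of replicates each passing it, limit read from the data, passing the limit was not always enough; inconclusive = only one of those two conditions holds; inactive = neither condition holds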
T cruzi growth-2 = blocks T. cruzi growth in NIH3T3 host cells | hit rate 72% among 5,600 | T. cruzi beta-gal in NIH3T3, GalScreen luminescence, 90 h | inhibition, % at 8.35 µM | shares compounds with T cruzi growth-1 | AID 651739;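 active = mean replicate inhibition above about 95% and at least 55% of replicates individually reaching it, limit read from the data; inconclusive = only one of the two criteria is met; inactive = neither criterion is met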
T cruzi growth-3 = Trypanosoma cruzi proliferation inhibition; shares compounds with T cruzi growth-1; T. cruzi beta-gal in NIH3T3, GalScreen luminescence, 90 h; inhibition, % at 2.09 µM; hit rate 21% among 5,600; AID 651740;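 active = mean inhibition above about 95%, with at least 55% of replicates also reaching it, limit read from the data; inconclusive = meets just one of the two conditions; inactive = meets neither condition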;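 also: plate controls were neutral control median for no effect and positive control median for full effect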
3T3 cytotox = cytotoxicity in mouse NIH/3T3 fibroblasts. NIH/3T3 viability, CellTiter-Glo ATP luminescence, 90 h. cytotoxicity (signal decrease), % at 8.35 µM. hit rate 14% among 5,600. shares compounds with T cruzi growth-1;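 active = mean signal decrease across replicates above about 35% based on untreated-well scatter, with enough replicates individually passing, limit read from the data; inconclusive = no rule stated though some were filed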;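 also: 0% = median of neutral control wells and 100% = median of positive control wells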
NIH3T3 tox 2 = NIH/3T3 (mouse) viability loss; shares compounds with T cruzi growth-1; inhibition, % at 24.9 µM; hit rate 56% among 5,600; NIH/3T3 viability, CellTiter-Glo ATP luminescence, 90 h;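 active = mean loss of cell viability signal at or above a set limit, and enough replicates individually reaching it; inconclusive = meets only the mean limit or only the replicate share; inactive = meets neither condition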;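 also: 0% = median of neutral control wells and 100% = median of positive control wells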
* marks the source's active call; other numbers are inactive results; u = inconclusive; x = no result given.

SMILES	C diff growth	Pf Dd2 growth	T cruzi growth-1	T cruzi growth-2	T cruzi growth-3	3T3 cytotox	NIH3T3 tox 2
CCCC#Cc1ccc2c(c1)O[C@H](CN(C)S(=O)(=O)c1cccc(OC)c1)[C@H](C)CN([C@@H](C)CO)S2(=O)=O	x	-20	x	x	x	x	x
COc1cccc(-c2ccc([C@H]3[C@H](CO)N4C(=O)CN(C(=O)C5CCCCC5)C[C@@H]34)cc2)c1	7	-16	x	x	x	x	x
C[C@@H]1CN([C@@H](C)CO)S(=O)(=O)c2ccc(-c3ccccc3F)cc2O[C@H]1CN(C)C	4	-18	114*	54	17	23	77*
CC(=O)N(C)C[C@H]1Oc2ncc(-c3ccc(C)cc3)cc2C(=O)N([C@H](C)CO)C[C@H]1C	6	5	11	x	x	x	x
C[C@@H]1CCCCO[C@@H](CN(C)Cc2ccccc2)[C@H](C)CN([C@H](C)CO)C(=O)c2cc(NC(=O)CCC(F)(F)F)ccc2O1	1	-44	89	x	x	x	x
CCCC#Cc1ccc([C@@H]2[C@H](C#N)N(C(=O)C3CCCC3)[C@H]2CO)cc1	21	-54	99*	98*	106*	26	78*
CC(C)C#Cc1ccc2c(c1)O[C@H](CN(C)C(=O)C1CCC1)[C@H](C)CN([C@H](C)CO)S2(=O)=O	x	-23	82	x	x	x	x
C[C@@H]1CCCCO[C@@H](CN(C)S(=O)(=O)c2ccc(Cl)cc2)[C@H](C)CN([C@@H](C)CO)C(=O)c2cc(NC(=O)NC3CCCCC3)ccc2O1	0	x	100*	111*	85	9	11
CCC(=O)N1CC2(CCN(Cc3cccnc3)CC2)c2c(n(C)c3cc(OC)ccc23)[C@@H]1CO	-6	-59	x	x	x	x	x
COCCNC(=O)C[C@H]1C[C@@H]2c3cc(NC(=O)NC4CCCC4)ccc3O[C@@H]2[C@H](CO)O1	-1	13	-51	x	x	x	x
COc1ccccc1-c1ccc([C@H]2[C@@H](CO)N(C(=O)C3CCC3)[C@H]2C#N)cc1	6	30	99*	30	-26	12	-6
CCS(=O)(=O)N1CCCCN2[C@@H](CO)[C@H](c3ccc(C#Cc4ccccc4OC)cc3)[C@@H]2C1	60	-15	114*	110*	95	25	83*
O=C(c1cccc(F)c1)N1CCCCN2[C@H](CO)[C@H](c3ccc(-c4ccccc4)cc3)[C@@H]2C1	3	-7	102*	113*	89	16	11
CCC(=O)N(C)C[C@H]1Oc2cc(C#Cc3ccncc3)ccc2S(=O)(=O)N([C@H](C)CO)C[C@@H]1C	7	-16	31	x	x	x	x
Cc1ccc(S(=O)(=O)N(C)C[C@H]2Oc3c(NC(=O)c4nc5ccccc5s4)cccc3C(=O)N([C@@H](C)CO)C[C@H]2C)cc1	-1	-56	96	x	x	x	x
Cc1noc(C)c1S(=O)(=O)N(C)C[C@@H]1OCCCC[C@H](C)Oc2ccc(NC(=O)Nc3ccc(C(F)(F)F)cc3)cc2C(=O)N([C@H](C)CO)C[C@@H]1C	-6	-35	104*	105*	113*	18	8
Cc1noc(C)c1NC(=O)Nc1ccc2c(c1)C(=O)N(C)[C@@H]1CC[C@@H](CC(=O)N[C@@H]3CCN(Cc4ccccc4)C3)O[C@@H]1CO2	-10	12	10	x	x	x	x
Cc1ccc(CN2CC(=O)N3[C@H](CO)[C@@H](c4ccc(-c5ccccc5F)cc4)[C@@H]3C2)cc1	6	-42	x	x	x	x	x
COc1ccc2c3c(n(C)c2c1)[C@H](CO)N(C(=O)c1ccc(F)cc1)CC31CN(CC2CC2)C1	6	-58	x	x	x	x	x
CC(C)(C)[S@](=O)N1Cc2cc(C(=O)N[C@H]3CCN(Cc4ccccc4)C3)nc(-c3cccc(-c4ccncc4)c3)c2[C@@H]1CCO	-6	-78	x	x	x	x	x
C[C@@H]1CCCCO[C@@H](CN(C)C(=O)C2CCCCC2)[C@H](C)CN([C@@H](C)CO)C(=O)c2cc(NC(=O)Nc3cccc4ccccc34)ccc2O1	-4	-2	116*	104*	73	-15	8
COc1cccc(S(=O)(=O)N2CCC3(CC2)CN(C(=O)Nc2ccc(F)cc2)[C@H](CO)c2[nH]c4cc(OC)ccc4c23)c1	1	-63	x	x	x	x	x
C[C@@H]1CN([C@H](C)CO)S(=O)(=O)c2ccc(C#Cc3ccccn3)cc2O[C@@H]1CN(C)CC1CC1	-9	-49	34	x	x	x	x
C[C@@H]1CCCCO[C@@H](CN(C)C)[C@H](C)CN([C@@H](C)CO)C(=O)c2cc(NC(=O)c3ccncc3)ccc2O1	-4	29	100*	-11	-38	-9	-4
CC(=O)n1cc([C@@H]2C=C(C(=O)N3CCCCCCC3)O[C@H](OCCCCO)C2)c2ccccc21	8	x	x	x	x	x	x
SMILES	C diff growth	Pf Dd2 growth	T cruzi growth-1	T cruzi growth-2	T cruzi growth-3	3T3 cytotox	NIH3T3 tox 2
CN1C(=O)c2cc(NC(=O)c3ccc(F)c(F)c3)ccc2OC[C@H]2O[C@@H](CC(=O)N[C@H]3CCN(Cc4ccccc4)C3)CC[C@@H]21	4	x	94	x	x	x	x
O=C(c1ccccc1F)N1CC[C@@H]2[C@H](CO)Nc3ccc(C#Cc4ccc(F)cc4)cc3[C@@H]21	-6	-17	12	x	x	x	x
O=C(Nc1cccc(F)c1)N1C[C@@H]2N[C@H](C1)C2c1ccc(-c2cccnc2)cc1 (stereo partly specified)	11	-51	x	x	x	x	x
COc1ccc(C#Cc2cnc3c(c2)C(=O)N([C@@H](C)CO)C[C@H](C)[C@H](CN(C)C(C)=O)O3)cc1	0	-1	88	x	x	x	x
O=C(C[C@@H]1C=C[C@@H](NC(=O)c2cnccn2)[C@H](CO)O1)NCc1ccccc1F	x	5	-57	x	x	x	x
COc1ccccc1S(=O)(=O)N(C)C[C@H]1OCc2ccccc2-c2ccccc2C(=O)N([C@H](C)CO)C[C@H]1C	-3	-1	-62	x	x	x	x
Cc1noc(C)c1NC(=O)Nc1ccc2c(c1)C(=O)N([C@H](C)CO)C[C@@H](C)[C@H](CN(C)C(=O)C1CCCCC1)OCCCC[C@@H](C)O2	4	-3	11	x	x	x	x
Cc1ccc(-c2ccc3c(c2)O[C@@H](CN(C)S(C)(=O)=O)[C@H](C)CN([C@H](C)CO)S3(=O)=O)cc1	-4	-44	102*	4	-31	20	72*
CN(C)CCCNC(=O)[C@H]1[C@H](CO)[C@H]2Cn3c(ccc(-c4ccc(F)cc4)c3=O)[C@H]2N1C	1	1	-1	x	x	x	x
C[C@@H]1CN([C@H](C)CO)C(=O)c2cc(NS(=O)(=O)c3ccccc3)ccc2O[C@@H]1CN(C)Cc1ccc(-c2ccccc2)cc1	21	24	68	x	x	x	x
